In PubChem BioAssay:
Active and inactive are the calls of the source. Unless noted, how the calls were made is not given here.

Legend:
[1] = compounds binding Alexa647 anti-His antibody – biochemical, small-molecule microarray, 635 nm fluorescence, artefact control for SMM control protein annotation, primary screen (AID 1128); conditions: higher = more signal;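 further: score merges feature fluorescence with signal-to-noise for each printed compound spot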
[2] = system: Human papillomavirus type 1a E7 protein (residues 1-88); assay: HPV1a E7 small-molecule binders, primary screen, biochemical, small-molecule microarray, residues 1-88, 635 nm (AID 1129); conditions: small-molecule microarray binding, fluorescence 635 nm; higher = more signal
[3] = target: Focal adhesion kinase 1 (Homo sapiens) (UniProt Q05397); assay: PTK2 protein binding on printed compound slides – biochemical, small-molecule microarray, 635/667 nm fluorescence, BSA, DTT, primary screen (AID 1130); conditions: 635 nm fluorescence, higher = more signal;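 further: composite of spot emission at 667 nm and signal to noise over triplicate slides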
Chain of Focal adhesion kinase 1 (Homo sapiens) (Q05397 whole entry, looked up): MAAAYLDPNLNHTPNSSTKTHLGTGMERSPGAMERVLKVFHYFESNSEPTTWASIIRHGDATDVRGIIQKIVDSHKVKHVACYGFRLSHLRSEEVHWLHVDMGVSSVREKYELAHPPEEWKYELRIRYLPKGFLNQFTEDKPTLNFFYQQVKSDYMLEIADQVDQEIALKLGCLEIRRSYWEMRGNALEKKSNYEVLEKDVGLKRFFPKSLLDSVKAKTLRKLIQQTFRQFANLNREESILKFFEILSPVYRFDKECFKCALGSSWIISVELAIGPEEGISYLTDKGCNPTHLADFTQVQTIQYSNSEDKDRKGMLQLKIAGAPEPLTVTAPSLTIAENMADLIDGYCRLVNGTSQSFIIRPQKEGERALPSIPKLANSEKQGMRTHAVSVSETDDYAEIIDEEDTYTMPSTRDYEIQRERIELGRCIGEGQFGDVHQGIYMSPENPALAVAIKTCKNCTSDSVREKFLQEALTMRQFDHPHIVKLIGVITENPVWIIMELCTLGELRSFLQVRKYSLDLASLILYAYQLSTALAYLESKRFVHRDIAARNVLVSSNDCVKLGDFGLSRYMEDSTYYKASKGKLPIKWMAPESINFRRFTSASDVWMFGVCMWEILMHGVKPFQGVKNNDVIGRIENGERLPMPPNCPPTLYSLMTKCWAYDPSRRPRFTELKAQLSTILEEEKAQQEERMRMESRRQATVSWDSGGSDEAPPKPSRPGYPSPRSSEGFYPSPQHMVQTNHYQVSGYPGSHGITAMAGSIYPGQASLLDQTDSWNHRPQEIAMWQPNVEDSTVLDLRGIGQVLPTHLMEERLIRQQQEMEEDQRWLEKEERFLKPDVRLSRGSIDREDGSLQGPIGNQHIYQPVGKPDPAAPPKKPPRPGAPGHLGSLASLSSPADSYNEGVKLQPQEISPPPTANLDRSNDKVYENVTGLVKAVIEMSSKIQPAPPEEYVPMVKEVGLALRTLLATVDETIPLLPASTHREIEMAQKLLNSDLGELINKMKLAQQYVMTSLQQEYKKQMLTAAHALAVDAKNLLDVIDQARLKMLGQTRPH

[4] = system: Fibrinogen (Alexa647-labelled); assay: Alexa647-fibrinogen binding to printed small molecules – biochemical, small-molecule microarray, 635/667 nm fluorescence, artefact control for SMM control-protein annotation, profiling panel (AID 1131); conditions: fibrinogen-A647 binding fluorescence, higher = more signal;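 further: z-score merges 667 nm fluorescence with per-spot signal-to-noise over triplicate slides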
[5] = target: Follistatin (Homo sapiens) (UniProt P19883); assay: FST protein binding to printed compounds – biochemical, small-molecule microarray, 635/667 nm fluorescence, primary screen (AID 1132); conditions: 635 nm fluorescence, higher = more signal
Chain of Follistatin (Homo sapiens) (P19883 whole entry, looked up): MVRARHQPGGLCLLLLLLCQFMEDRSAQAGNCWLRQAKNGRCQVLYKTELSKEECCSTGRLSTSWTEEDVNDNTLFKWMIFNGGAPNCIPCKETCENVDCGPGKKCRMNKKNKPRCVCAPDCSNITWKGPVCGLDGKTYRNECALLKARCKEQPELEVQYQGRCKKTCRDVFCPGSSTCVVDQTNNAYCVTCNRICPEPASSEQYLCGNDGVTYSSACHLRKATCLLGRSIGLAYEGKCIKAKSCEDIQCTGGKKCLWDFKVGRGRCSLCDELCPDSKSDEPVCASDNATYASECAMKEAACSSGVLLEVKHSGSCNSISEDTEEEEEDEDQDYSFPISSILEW

[6] = target: Fibroblast growth factor 2 (Homo sapiens) (UniProt P09038); assay: basic fibroblast growth factor binding to printed compounds – biochemical, small-molecule microarray, 635/667 nm fluorescence, primary screen (AID 1133); conditions: FGF2, fluorescence 635/667, higher = more signal
Chain of Fibroblast growth factor 2 (Homo sapiens) (P09038 whole entry, looked up): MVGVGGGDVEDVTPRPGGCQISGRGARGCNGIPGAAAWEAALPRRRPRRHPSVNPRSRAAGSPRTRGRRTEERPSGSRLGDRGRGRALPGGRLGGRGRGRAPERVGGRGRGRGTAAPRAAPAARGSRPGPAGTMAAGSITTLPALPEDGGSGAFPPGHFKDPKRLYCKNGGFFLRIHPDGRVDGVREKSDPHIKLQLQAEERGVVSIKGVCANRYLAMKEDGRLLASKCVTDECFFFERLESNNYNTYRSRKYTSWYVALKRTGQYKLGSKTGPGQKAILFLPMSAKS

[7] = JC-1 mitochondrial potential readout, lung cancer cells – cell-based, A549, JC-1 fluorescence, basal, 24 h, 100 nL, profiling panel (AID 1138); conditions: higher = more signal;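 further: A549 lung adenocarcinoma cells under basal conditions with no added stimulus; test concentration not given here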
Lefty1 = Lefty1 protein binding to printed compounds – biochemical, small-molecule microarray, 635/667 nm fluorescence, primary screen (AID 1139); conditions: fluorescence 635/667, higher = more signal
[8] = system: wheat germ agglutinin (Triticum aestivum), Alexa647-labelled; assay: Alexa647-WGA lectin binding to printed small molecules – biochemical, small-molecule microarray, 635/667 nm fluorescence, artefact control for SMM control-protein annotation, profiling panel (AID 1140); conditions: WGA-A647 binding, 635 nm fluorescence, higher = more signal;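 further: score merges 667 nm feature emission with signal to noise over triplicate slides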
[9] = target: Luciferin 4-monooxygenase (Photinus pyralis) (UniProt P08659); assay: inhibition of purified Photinus pyralis luciferase – biochemical, luminescence, purified enzyme, 2006 set, primary screen (AID 1141); conditions: purified firefly luciferase, SteadyGlo luminescence, 30 min; higher = more signal, called active from +8 up or from −8 down;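 further: cell-free assay with purified firefly luciferase at 100 ng per well in PBS; test concentration not given here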
Chain of Luciferin 4-monooxygenase (Photinus pyralis) (P08659 whole entry, looked up): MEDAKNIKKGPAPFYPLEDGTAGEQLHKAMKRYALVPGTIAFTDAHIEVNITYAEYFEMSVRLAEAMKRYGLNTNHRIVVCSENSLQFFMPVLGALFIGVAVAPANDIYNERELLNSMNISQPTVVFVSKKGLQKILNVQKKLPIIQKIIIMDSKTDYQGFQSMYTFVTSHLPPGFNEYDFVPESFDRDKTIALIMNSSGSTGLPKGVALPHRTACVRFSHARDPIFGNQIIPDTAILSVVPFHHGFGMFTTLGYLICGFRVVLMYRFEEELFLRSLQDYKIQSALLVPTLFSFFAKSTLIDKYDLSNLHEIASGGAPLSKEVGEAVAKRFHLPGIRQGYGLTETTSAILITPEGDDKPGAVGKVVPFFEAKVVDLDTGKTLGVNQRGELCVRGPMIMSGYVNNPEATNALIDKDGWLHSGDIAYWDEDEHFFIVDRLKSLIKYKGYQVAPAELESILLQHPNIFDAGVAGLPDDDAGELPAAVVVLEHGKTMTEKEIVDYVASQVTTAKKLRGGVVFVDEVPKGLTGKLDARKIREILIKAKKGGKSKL

[10] = system: Wnt5a (protein binding on small-molecule microarray); assay: small molecules binding Wnt5a protein – biophysical, small-molecule microarray, 635/667 nm fluorescence, primary screen (AID 1142); conditions: 635 nm fluorescence, higher = more signal;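 further: fluorescence read at 667 nm with signal to noise per printed feature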
[11] = ATP-based viability of Huh7 replicon cells – cell-based, CellTiter-Glo luminescence, basal, 48 h, cytotoxicity control for HCV replication inhibitor project, primary screen (AID 1143); conditions: higher = more signal, called active from +8 up or from −8 down;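 further: Huh7 hepatoma cells carrying a hepatitis C replication reporter with no stimulus; test concentration not given here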
[12] = Pseudomonas biofilm growth suppression – PAO1 strain, BacTiter-Glo luminescence, LB-PBS, primary screen (AID 1144); conditions: P. aeruginosa PAO1 biofilm, 12 h, higher = more signal
[13] = basal CRE-LacZ reporter activity in PC12 – cell-based, unstimulated, primary screen (AID 1145); conditions: no forskolin, luminescence, 4.5 h, higher = more signal, called active from +8 up or from −8 down
[14] = forskolin-driven CRE-LacZ activity in PC12 – cell-based, CRE-LacZ reporter, forskolin-stimulated, primary screen (AID 1146); conditions: luminescence, 4.5 h, higher = more signal, called active from +8 up or from −8 down;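 further: PC12 cells with 6xCRE LacZ reporter stimulated by forskolin 10 µM; beta-galactosidase reporter signal reflecting CREB driven transcription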
[15] = target: Streptavidin (Streptomyces avidinii) (UniProt P22629); assay: compounds binding control protein streptavidin – biophysical, small-molecule microarray, 635/667 nm fluorescence, artefact control for SMM compound annotation, primary screen (AID 1147); conditions: higher = more signal;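 further: signal reflects streptavidin binding to arrayed compounds as a control protein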
Chain of Streptavidin (Streptomyces avidinii) (P22629 whole entry, looked up): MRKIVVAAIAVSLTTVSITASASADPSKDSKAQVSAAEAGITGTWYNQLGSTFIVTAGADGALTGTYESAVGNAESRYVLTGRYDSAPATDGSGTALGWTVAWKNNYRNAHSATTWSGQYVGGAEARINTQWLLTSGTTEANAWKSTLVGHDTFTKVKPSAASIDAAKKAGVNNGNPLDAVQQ

[16] = probe aInhba binding on compound microarray – biochemical, small-molecule microarray, 635/667 nm fluorescence, primary screen (AID 1148); conditions: higher = more signal;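 further: score merges 667nm spot fluorescence with signal-to-noise for antibody binding to printed compounds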
Torsin-1A (Homo sapiens) [17] = target: Torsin-1A (Homo sapiens) (UniProt O14656); assay: TOR1A wild-type binding on microarray – cell lysate, small-molecule microarray, lysate, 635/667 nm, primary screen (AID 1149); conditions: COS7 hTOR1A-WT lysate, 635 nm fluorescence, higher = more signal
Chain of Torsin-1A (Homo sapiens) (O14656 whole entry, looked up): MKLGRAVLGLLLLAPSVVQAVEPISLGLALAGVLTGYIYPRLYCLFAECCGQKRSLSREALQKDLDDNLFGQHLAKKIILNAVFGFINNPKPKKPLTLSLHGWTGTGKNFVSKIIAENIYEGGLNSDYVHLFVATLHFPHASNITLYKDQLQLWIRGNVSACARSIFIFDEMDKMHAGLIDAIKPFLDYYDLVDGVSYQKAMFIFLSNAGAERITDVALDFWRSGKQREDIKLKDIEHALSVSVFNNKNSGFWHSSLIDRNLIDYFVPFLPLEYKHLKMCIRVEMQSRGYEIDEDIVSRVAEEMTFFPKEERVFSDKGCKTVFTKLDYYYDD

Torsin-1A (Homo sapiens) [18] = target: Torsin-1A (Homo sapiens) (UniProt O14656); assay: torsin A mutant lysate binding on microarrays – cell lysate, small-molecule microarray, COS7 lysate, 635/667 nm fluorescence, primary screen (AID 1150); conditions: COS7 hTOR1A mutant lysate, 635 nm fluorescence, higher = more signal;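 further: score pools 667 nm emission and signal to noise measuring lysate protein binding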
[19] = system: Sonic hedgehog protein (Shh); assay: Sonic hedgehog microarray binding compounds – biochemical, small-molecule microarray, 635/667 nm fluorescence, primary screen (AID 1151); conditions: 635 nm fluorescence, higher = more signal;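 further: Shh protein binding to compounds spotted on small-molecule microarray slides; score combines spot fluorescence intensity with signal-to-noise across triplicate slides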

| Compound | composite z-score [1] | composite z-score [2] | composite z-score [3] | composite z-score [4] | composite z-score [5] | composite z-score [6] | z-score [7] | composite z-score (Lefty1) | composite z-score [8] | z-score [9] | composite z-score [10] | z-score [11] | z-score [12] | z-score [13] | z-score [14] | composite z-score [15] | composite z-score [16] | composite z-score (Torsin-1A (Homo sapiens) [17]) | composite z-score (Torsin-1A (Homo sapiens) [18]) | composite z-score [19] |
| --- | --- | --- | --- | --- | --- | --- | --- | --- | --- | --- | --- | --- | --- | --- | --- | --- | --- | --- | --- | --- |
| C=C[C@H](COC(C)=O)N(C(=O)OC(C)(C)C)S(=O)(=O)c1ccc(Br)cc1 | 1.7 | 0.851 | 0.461 | -0.296 | 0.867 | 0.433 | 0.671 | 0.65 | 0.233 | -1.57 (inactive) | 0.77 | -0.121 (inactive) | -0.41 (inactive) | 0.652 (inactive) | 1.66 (inactive) | 0.304 | 0.898 | 0.446 | 0.31 | 0.457 |
| COC(=O)[C@@]1(Cc2ccccc2)[C@H]2c3cc(C(=O)N4CCCC4)n(Cc4nc5ccccc5[nH]4)c3C[C@H]2CN1C(=O)c1ccccc1 | 2.51 | 1.24 | 1.22 | 0.656 | 1.11 | -0.297 | 1.05 | -0.931 | 0.726 | 1.5 (inactive) | 0.0972 | -2.97 (inactive) | -0.509 (inactive) | 0.773 (inactive) | 1.46 (inactive) | 1.51 | 0.427 | 0.746 | 1.24 | -0.105 |
| O=C1C2C=CC(C(O)c3c(F)cccc3Cl)N(Nc3ccccc3)C2C(=O)N1c1ccccc1 (stereo not given) | 0.397 | 1.26 | 0.471 | 1.03 | 1.24 | -0.0407 | 0.555 | 0.464 | 0.816 | 0.429 (inactive) | 0.422 | -0.165 (inactive) | -0.48 (inactive) | 0.0535 (inactive) | -0.0349 (inactive) | 1.1 | 0.153 | 0.463 | 0.836 | -0.104 |
| COc1ccc(C#Cc2ccc3c(c2)[C@]2(C(=O)N3)[C@H](c3ccccc3OCCO)N3[C@H](c4ccccc4)[C@H](c4ccccc4)OC(=O)[C@H]3[C@@H]2C(=O)O)cc1 | 1.61 | 1.22 | 0.191 | 0.951 | 0.694 | 0.314 | -2.59 | 1.15 | 1.28 | -3.9 (inactive) | 0.535 | -4.91 (inactive) | -1.66 (inactive) | -1.16 (inactive) | 4.03 (inactive) | 1.45 | 0.909 | 0.498 | 0.659 | 2.06 |
| O=C1OCCC/C=C\[C@H]2OC34C=CCN(CCN5CCOCC5)C(=O)[C@H]3N(CCCO)C(=O)[C@@H]4C12 (stereo not given in full) | -0.851 | -0.786 | -0.253 | -1.16 | -0.803 | -0.506 | -0.278 | -0.483 | 0.023 | 0.266 (inactive) | -0.196 | 0.732 (inactive) | 1.46 (inactive) | -0.484 (inactive) | -0.947 (inactive) | -0.388 | -0.292 | -0.222 | 1.01 | -0.165 |
